Results published in PubChem BioAssay (NCATS).
Inconclusive results are not listed. Activity calls are given as the source filed them. Unless noted, the call rests on the fitted dose curve; in most records, active means well fitted curve in either direction with a large enough effect (not every such curve was filed as active); inconclusive means small, poorly fitted or top-dose-only effect, or another doubt; inactive means flat fitted curve, though single readings scatter.

How the values were obtained:
[1] = AP1 Signaling Pathway (AID 357); conditions: ME-180 AP-1-bla reporter, EGF-induced, beta-lactamase ratio, 5 h; at 17.2 µM (top of the series) unless noted; further: on the % scale 0 is the no-effect control and ±100 the full control effect
In short: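 ME-180 cells with beta-lactamase reporter under AP-1 response element, stimulated with EC50 EGF; compounds tested in titration series, 5 h at 37 °C. CCF4 substrate added 2.5 h at room temperature; 460/530 nm emission ratio gave %activity and AC50.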

[2] = NFAT Signaling Pathway (AID 444); conditions: Jurkat NFAT-bla M1, carbachol, beta-lactamase ratio, 5 h; at 17.2 µM (top of the series) unless noted;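 further: carbachol stimulus at about its EC50 of 1 µM final; on the % scale 0 is the no-effect control and ±100 the full control effect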
In short: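 Read-out: CCF4 FRET ratio (460 nm/530 nm) after 1 h RT dye loading, used for %activity and AC50 from titration series. Cells: Jurkat NFAT-β-lactamase/M1 line, treated with compound plus 1 uM carbachol for 5 h, 37 °C.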

[3] = Stat Signaling Pathway (AID 446); conditions: ME-180 (cervical carcinoma) SIE beta-lactamase reporter, IL-6 stimulated, 5 h; at 17.2 µM (top of the series) unless noted;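 further: ME-180 cervical cancer cells given 40 pM IL-6 alongside compound; SIE-controlled beta-lactamase reporter measured as 460/530 nm FRET emission ratio; on the % scale 0 is the no-effect control and ±100 the full control effect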
In short: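 Overnight-plated ME-180 cells bearing a STAT Inducible Element beta-lactamase reporter; 5 h co-exposure to compound and 40 pM IL-6; values normalized to 300 pM IL-6 and 125 nM JAK inhibitor controls.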

[4] = target: Glucocorticoid receptor (Homo sapiens) (UniProt P04150); experiment: GR-GFP Redistribution (AID 450;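 active means compounds whose dose series gives a full or clear partial fitted curve of increased nuclear translocation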; further: potency means the concentration at half of the fitted maximal effect); conditions: U2OS GR-GFP nuclear translocation, laser cytometry, 2 h; series mostly up to 20.6 µM
Sequence of Glucocorticoid receptor (Homo sapiens) (P04150 whole entry, looked up): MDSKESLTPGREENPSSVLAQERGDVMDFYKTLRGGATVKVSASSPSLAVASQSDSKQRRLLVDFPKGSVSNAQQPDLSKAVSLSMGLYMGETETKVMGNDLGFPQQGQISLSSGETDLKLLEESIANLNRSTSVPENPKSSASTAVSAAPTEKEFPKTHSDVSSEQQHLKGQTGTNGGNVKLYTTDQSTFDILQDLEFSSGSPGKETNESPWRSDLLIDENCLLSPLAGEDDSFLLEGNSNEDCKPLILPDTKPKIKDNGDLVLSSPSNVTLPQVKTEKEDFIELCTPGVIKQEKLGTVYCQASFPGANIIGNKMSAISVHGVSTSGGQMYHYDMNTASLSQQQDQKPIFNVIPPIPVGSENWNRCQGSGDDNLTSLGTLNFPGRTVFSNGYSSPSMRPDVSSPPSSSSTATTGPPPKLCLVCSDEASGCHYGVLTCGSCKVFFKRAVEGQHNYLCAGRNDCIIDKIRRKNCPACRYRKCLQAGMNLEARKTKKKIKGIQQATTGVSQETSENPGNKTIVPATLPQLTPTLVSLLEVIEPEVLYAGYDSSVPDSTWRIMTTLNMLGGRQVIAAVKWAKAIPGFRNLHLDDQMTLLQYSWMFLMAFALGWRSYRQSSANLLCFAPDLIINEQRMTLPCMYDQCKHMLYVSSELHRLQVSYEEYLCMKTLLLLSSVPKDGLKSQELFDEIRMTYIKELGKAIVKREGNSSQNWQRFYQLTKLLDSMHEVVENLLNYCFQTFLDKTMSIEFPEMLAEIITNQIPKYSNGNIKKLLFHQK

COc1cccc(NC(=O)c2cc(C(=O)Nc3cccc(OC)c3)n(C)n2)c1
inactive: activity change, negative = inhibition [1] -12.7% | activity change, negative = inhibition [2] -14.3% | activity, negative = inhibition [3] -3.92% | Potency [4] > 20.6 µM

CC(C)C1Cc2c(C#N)c(N)sc(=S)c2CO1 (stereo not given)
inactive: activity change, negative = inhibition [1] -19.3% | activity change, negative = inhibition [2] -23.4% | activity, negative = inhibition [3] 1.85% | Potency [4] > 20.6 µM

C=C(C)C1Cc2c(C)nn(-c3nc(C)cc(C)n3)c2C1 (stereo not given)
inactive: activity change, negative = inhibition [1] -4.28% | activity change, negative = inhibition [2] 10.4% | activity, negative = inhibition [3] 0.182% | Potency [4] > 20.6 µM

Cn1c(-n2c(-c3ccco3)nc3ccccc3c2=O)nc2ccccc21
inactive: activity change, negative = inhibition [1] -5.43% | activity change, negative = inhibition [2] -6.94% | activity, negative = inhibition [3] 9.91% | Potency [4] > 20.6 µM

O=C(NCCN1CCOCC1)c1ccc(=O)oc1
inactive: activity change, negative = inhibition [1] 4.3% | activity change, negative = inhibition [2] 8.89% | activity, negative = inhibition [3] 4.33% | Potency [4] > 20.6 µM

Cc1nc2c(o1)CCc1ccccc1C2O (stereo not given)
inactive: activity change, negative = inhibition [1] 8.51% | activity change, negative = inhibition [2] 3.41% | activity, negative = inhibition [3] 5.73% | Potency [4] > 20.6 µM

CNC(=O)C1CC(=O)N(Cc2ccccc2)C(=Nc2ccc(OC)cc2)S1 (stereo not given)
inactive: activity change, negative = inhibition [1] -3.9% | activity change, negative = inhibition [2] 4.86% | activity, negative = inhibition [3] -6.63% | Potency [4] > 20.6 µM

COc1ccccc1C(=O)N1CCCC1(C#N)c1ccccc1 (stereo not given)
inactive: activity change, negative = inhibition [1] -10.1% | activity change, negative = inhibition [2] -0.126% | activity, negative = inhibition [3] -2.09% | Potency [4] > 20.6 µM

CCOC(=O)c1cc(C)n(Cc2cccc(OC)c2OC)c1C
inactive: activity change, negative = inhibition [1] -16.9% | activity change, negative = inhibition [2] -21.6% | activity, negative = inhibition [3] -14.9% | Potency [4] > 20.6 µM

COc1ccc(C2CC(c3ccccc3)Nc3nc(N)nn32)cc1 (stereo not given)
inactive: activity change, negative = inhibition [1] 9.32% | activity change, negative = inhibition [2] -6.69% | activity, negative = inhibition [3] 1.39% | Potency [4] > 20.6 µM

COC(=O)c1ccc(Cn2nnc3c(sc4nc(N5CCOCC5)c5c(c43)CCCC5)c2=O)o1
inactive: activity change, negative = inhibition [1] 0.759% | activity change, negative = inhibition [2] -21.1% | activity, negative = inhibition [3] -4.56% | Potency [4] > 20.6 µM

Cc1nc(NCc2ccccc2)c(C(N)=O)c2c1COC(C)(C)C2
inactive: activity change, negative = inhibition [1] 1.8% | activity change, negative = inhibition [2] 9.09% | activity, negative = inhibition [3] 6.9% | Potency [4] > 20.6 µM

CCOc1ccccc1C(=O)NCCCCCC(=O)O
inactive: activity change, negative = inhibition [1] -1.91% | activity change, negative = inhibition [2] 2.57% | activity, negative = inhibition [3] 6.07% | Potency [4] > 20.6 µM

CCC(=O)NC1(C(F)(F)F)C(=O)Nc2c1c(=O)[nH]c(=O)n2Cc1ccco1 (stereo not given)
inactive: activity change, negative = inhibition [1] 6.62% | activity change, negative = inhibition [2] 18.9% | activity, negative = inhibition [3] -0.859% | Potency [4] > 20.6 µM

CCc1cccc(C)c1N(C(=O)Cn1c(=O)[nH]c2ccccc21)C(C)COC (stereo not given)
inactive: activity change, negative = inhibition [1] -2.33% | activity change, negative = inhibition [2] 17.7% | activity, negative = inhibition [3] -1.06% | Potency [4] > 20.6 µM

Cc1nn2c(-c3ccc(Cl)cc3)nnc2s1
inactive: activity change, negative = inhibition [1] -4.06% | activity change, negative = inhibition [2] -5.76% | activity, negative = inhibition [3] 14.5% | Potency [4] > 20.6 µM

COc1ccc(/C(O)=C2\C(=O)C(=O)N(CCN3CCOCC3)C2c2ccccc2OC)cc1 (stereo not given)
inactive: activity change, negative = inhibition [1] -4.72% | activity change, negative = inhibition [2] 15.6% | activity, negative = inhibition [3] -2.59% | Potency [4] > 20.6 µM

CCOc1ccc(N=C(NC#N)SCC(=O)NC2CC2)cc1
inactive: activity change, negative = inhibition [1] -3.71% | activity change, negative = inhibition [2] -22.1% | activity, negative = inhibition [3] -16.7% | Potency [4] > 20.6 µM

COc1ccc(C2=Nn3c(nnc3-c3ccccc3)SC2)cc1OC
inactive: activity change, negative = inhibition [1] -10.8% | activity change, negative = inhibition [2] -10.8% | activity, negative = inhibition [3] 3.68% | Potency [4] > 20.6 µM

CC(C)C1Cc2c(sc3c2c(=O)n(-c2ccccc2)c2nncn32)CO1 (stereo not given)
inactive: activity change, negative = inhibition [1] -6.58% | activity change, negative = inhibition [2] -10.2% | activity, negative = inhibition [3] 5.31% | Potency [4] > 20.6 µM

CCOC(=O)Cc1[nH]nc2c1C(c1cc(OC)ccc1OC)C(C#N)=C(N)O2 (stereo not given)
inactive: activity change, negative = inhibition [1] -11.5% | activity change, negative = inhibition [2] -0.329% | activity, negative = inhibition [3] -9.93% | Potency [4] > 20.6 µM

O=C(NCCN1CCOCC1)c1cc2n(n1)C(C(F)(F)F)CC(c1ccc(F)cc1)N2 (stereo not given)
inactive: activity change, negative = inhibition [1] 2.33% | activity change, negative = inhibition [2] 0.228% | activity, negative = inhibition [3] 8.95% | Potency [4] > 20.6 µM

CCC1(C)Cc2c(sc(NC(=O)CCC(=O)O)c2C#N)CO1 (stereo not given)
inactive: activity change, negative = inhibition [1] 4.06% | activity change, negative = inhibition [2] 0.708% | activity, negative = inhibition [3] 9.62% | Potency [4] > 20.6 µM

COc1ccc(-c2cn3ccsc3n2)cc1
inactive: activity change, negative = inhibition [1] 11.1% | activity change, negative = inhibition [2] 4.22% | activity, negative = inhibition [3] -5.92% | Potency [4] > 20.6 µM

c1ccc(OCc2nn3c(C4CCCCC4)nnc3s2)cc1
inactive: activity change, negative = inhibition [1] -8.37% | activity change, negative = inhibition [2] 0.0415% | activity, negative = inhibition [3] 8.07% | Potency [4] > 20.6 µM

CCN(CC)CCCN1C(=O)C(=O)/C(=C(/O)c2ccc3c(c2)CC(C)O3)C1c1cccnc1 (stereo not given)
inactive: activity change, negative = inhibition [1] 4.22% | activity change, negative = inhibition [2] 11.9% | activity, negative = inhibition [3] 9.37% | Potency [4] > 20.6 µM

CCOc1ccc(Br)cc1CC(=O)O
inactive: activity change, negative = inhibition [1] 8.45% | activity change, negative = inhibition [2] -5.28% | activity, negative = inhibition [3] 12.6% | Potency [4] > 20.6 µM

Cc1nn(C)cc1CNC(=O)c1ccc(Br)o1
inactive: activity change, negative = inhibition [1] 5.3% | activity change, negative = inhibition [2] -0.512% | activity, negative = inhibition [3] 6.82% | Potency [4] > 20.6 µM

CCc1cc(=O)oc2cc(C)c(CN3CCCCC3)c(O)c12
inactive: activity change, negative = inhibition [1] 7.78% | activity change, negative = inhibition [2] -13.9% | activity, negative = inhibition [3] -6.86% | Potency [4] > 20.6 µM

Cc1ccc(OCC(=O)N(C)CCc2ccccn2)cc1
inactive: activity change, negative = inhibition [1] -3.13% | activity change, negative = inhibition [2] 5.19% | activity, negative = inhibition [3] 6.69% | Potency [4] > 20.6 µM

COC(=O)CN1C2(C#N)CCCCC2CC2CCCCC21C#N (stereo not given)
inactive: activity change, negative = inhibition [1] 2.79% | activity change, negative = inhibition [2] -12.3% | activity, negative = inhibition [3] 13% | Potency [4] > 20.6 µM

Cc1ccc2c(c1)C(CCN)C(=O)N2Cc1ccccc1 (stereo not given)
inactive: activity change, negative = inhibition [1] 19.6% | activity change, negative = inhibition [2] -9.23% | activity, negative = inhibition [3] 5.36% | Potency [4] > 20.6 µM

Cn1ncc(N=Cc2ccccc2)c1C(N)=O
inactive: activity change, negative = inhibition [1] 5.51% | activity change, negative = inhibition [2] 6.04% | activity, negative = inhibition [3] 5.52% | Potency [4] > 20.6 µM

COc1cccc(Cn2c(NCC(C)C)nc3c2c(=O)n(C)c(=O)n3C)c1
inactive: activity change, negative = inhibition [1] 15.5% | activity change, negative = inhibition [2] -1.36% | activity, negative = inhibition [3] -6% | Potency [4] > 20.6 µM

C=CCn1c(SCc2c(F)c(F)c(F)c(F)c2F)nc(O)cc1=O
inactive: activity change, negative = inhibition [1] 4.5% | activity change, negative = inhibition [2] 25.9% | activity, negative = inhibition [3] -10.5% | Potency [4] > 20.6 µM

COc1ccc(-n2ncc3c(Nc4cccc(C)c4)ncnc32)cc1
inactive: activity change, negative = inhibition [1] 1.56% | activity change, negative = inhibition [2] -11.9% | activity, negative = inhibition [3] -27.7% | Potency [4] > 20.6 µM

Oc1oc(-c2ccccc2)nc1C=NCc1ccncc1
inactive: activity change, negative = inhibition [1] 1.8% | activity change, negative = inhibition [2] -8.61% | activity, negative = inhibition [3] 22.7% | Potency [4] > 20.6 µM

COc1ccc2[nH]c(C)c(C(=O)CN3CCN(C(=O)c4ccco4)CC3)c2c1
inactive: activity change, negative = inhibition [1] -11.2% | activity change, negative = inhibition [2] -1.42% | activity, negative = inhibition [3] -3.32% | Potency [4] > 20.6 µM

CC(=O)O[C@@]12CO[C@@H]1C[C@H](O)[C@@]1(C)C(=O)[C@H](O)C3=C(C)[C@@H](OC(=O)[C@H](O)[C@@H](NC(=O)OC(C)(C)C)c4ccccc4)C[C@](O)([C@@H](OC(=O)c4ccccc4)[C@H]21)C3(C)C
inactive: activity change, negative = inhibition [1] -3.46% | activity change, negative = inhibition [2] 29.1% | activity, negative = inhibition [3] -5.76% | Potency [4] > 20.6 µM

C1CNCCNCCCNCCNC1
inactive: activity change, negative = inhibition [1] 1.85% | activity change, negative = inhibition [2] 2.39% | activity, negative = inhibition [3] -11.5% | Potency [4] > 20.6 µM

Cn1c(=O)c2c(nc(NCc3ccc4c(c3)OCO4)n2Cc2ccc(F)cc2)n(C)c1=O
inactive: activity change, negative = inhibition [1] -26% | activity change, negative = inhibition [2] -10.4% | activity, negative = inhibition [3] -22% | Potency [4] > 20.6 µM

CCOC(=O)C1CCCN(c2nc3ccccc3nc2C(C#N)C(=O)OC(C)COC)C1 (stereo not given)
inactive: activity change, negative = inhibition [1] -5.69% | activity change, negative = inhibition [2] -5.6% | activity, negative = inhibition [3] -14.5% | Potency [4] > 20.6 µM

Nc1nnnn1N=C1CCCCC1
inactive: activity change, negative = inhibition [1] -7.36% | activity change, negative = inhibition [2] 0.933% | activity, negative = inhibition [3] -8.04% | Potency [4] > 20.6 µM

COc1ccc(/C(O)=C2/C(=O)C(=O)N(CCCN(C)C)C2c2ccc(C)o2)cc1Cl (stereo not given)
inactive: activity change, negative = inhibition [1] 9.2% | activity change, negative = inhibition [2] -6.18% | activity, negative = inhibition [3] 3.77% | Potency [4] > 20.6 µM

COC(=O)/C=c1/s/c(=C(\C#N)C(=O)NCc2ccco2)n(-c2ccccc2)c1=O
inactive: activity change, negative = inhibition [1] -2.83% | activity change, negative = inhibition [2] -25.7% | activity, negative = inhibition [3] 5.13% | Potency [4] > 20.6 µM
